Measured values: PubChem BioAssay (NCI)
This is part of a sample that, as a whole, favours compounds with a hit. Of some 79,000 tested, about 15% had one in any assay. Calls of active or inactive are those of the source. Cut-off read from the data, not from the text of the source: active = growth inhibition above about 70%; inactive = the rest.

Experiments:
[1] = NCI Yeast Anticancer Drug Screen. Data for the mec2-1 strain (AID 157); details: S. cerevisiae mec2-1 strain, stronger effect = higher value
Summary of the method: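 Each compound was tested on mec2-1 yeast, a strain altered in DNA damage repair or cell cycle control. Growth inhibition is reported relative to vehicle.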

[2] = NCI Yeast Anticancer Drug Screen. Data for the rad14 strain (AID 159);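 note: 0% = growth of vehicle-treated control cultures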; details: S. cerevisiae rad14 strain growth inhibition, stronger effect = higher value
Summary of the method: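 Yeast cells carrying a defined DNA-repair defect were exposed to compounds, and growth inhibition was calculated relative to vehicle-treated control cultures.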

[3] = NCI Yeast Anticancer Drug Screen. Data for the sgs1 mgt1 strain (AID 161);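 note: 0% = growth of cultures given vehicle only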; details: S. cerevisiae sgs1 mgt1 strain, stronger effect = higher value
Summary of the method: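 Read-out: growth inhibition vs vehicle controls. Cells: mutant yeast strain deficient in DNA damage repair.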

[4] = NCI Yeast Anticancer Drug Screen. Data for the CLN2oe strain (AID 163);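 note: 0% = growth of vehicle-only control cultures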; details: S. cerevisiae CLN2oe strain, stronger effect = higher value
Summary of the method: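 First, the altered yeast strain was treated with each compound; second, its growth was measured; finally, inhibition was derived by comparison with vehicle controls.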

[5] = NCI Yeast Anticancer Drug Screen. Data for the cln2 rad14 strain (AID 165);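 note: 0% = growth equal to vehicle treated cultures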; details: S. cerevisiae cln2 rad14 strain, stronger effect = higher value
Summary of the method: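 Test compounds were added to cln2 rad14 yeast cultures; inhibition of growth was then determined by comparison with vehicle treatment.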

[6] = NCI Yeast Anticancer Drug Screen. Data for the bub3 strain (AID 167); details: S. cerevisiae bub3 mutant strain, stronger effect = higher value
Summary of the method: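 Compounds were applied to a genetically altered yeast strain carrying a cell-cycle control defect. Growth inhibition was scored against vehicle-treated controls.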

[7] = NCI Yeast Anticancer Drug Screen. Data for the wt2 strain (AID 169);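 note: 0% = growth of vehicle-treated yeast cultures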; details: S. cerevisiae wt2 strain growth inhibition, stronger effect = higher value
Summary of the method: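 The panel's yeast strains carry defined changes in DNA repair or cell cycle genes. Each strain is grown with compound, and growth loss is scored relative to vehicle.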

[8] = NCI Yeast Anticancer Drug Screen. Data for the mlh1 strain (AID 171);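 note: 0% = growth of vehicle-treated control cultures of the same strain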; details: S. cerevisiae mlh1 strain growth inhibition, stronger effect = higher value
Summary of the method: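 Inhibition values reflect reduced yeast growth in the presence of compound, referenced to vehicle controls, using a strain chosen for its alteration in DNA repair or cell cycle control.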

[9] = NCI Yeast Anticancer Drug Screen. Data for the sgs1 strain (AID 173);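 note: 0% = growth of vehicle-only control cultures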; details: S. cerevisiae sgs1 mutant, stronger effect = higher value
Summary of the method: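 Vehicle-treated cultures served as reference for growth inhibition of a yeast strain altered in DNA damage repair or cell cycle control after compound exposure.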

[10] = NCI Yeast Anticancer Drug Screen. Data for the mlh1 rad18 strain (AID 175); details: S. cerevisiae mlh1 rad18 strain growth inhibition, stronger effect = higher value
Summary of the method: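 Inhibition values reflect reduced growth of mutant yeast versus vehicle-treated controls following compound exposure; the mutations affect DNA damage repair.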

[11] = NCI Yeast Anticancer Drug Screen. Data for the rad18 strain (AID 177); details: S. cerevisiae rad18 mutant growth inhibition, stronger effect = higher value
Summary of the method: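 Steps: expose repair-mutant yeast to compound; measure growth; express as inhibition relative to vehicle control.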

[12] = NCI Yeast Anticancer Drug Screen. Data for the rad52 strain (AID 147);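 note: 0% = growth of vehicle-treated control cultures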; details: S. cerevisiae rad52 mutant growth inhibition, stronger effect = higher value
Summary of the method: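 Inhibition of yeast growth, referenced to vehicle controls, was the measured output for a strain with defective DNA damage repair.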

[13] = NCI Yeast Anticancer Drug Screen. Data for the wt1 strain (AID 149);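 note: 0% = growth of vehicle-treated wt1 cultures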; details: S. cerevisiae wt1 strain (SPY 50644) growth inhibition, stronger effect = higher value
Summary of the method: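 Yeast wt1 strain exposed to compounds; growth inhibition measured relative to vehicle-treated controls.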

[14] = NCI Yeast Anticancer Drug Screen. Data for the mgt1 strain (AID 153); details: S. cerevisiae mgt1 mutant growth inhibition, stronger effect = higher value
Summary of the method: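 In the mgt1 strain, test compounds were added and growth inhibition was determined relative to vehicle-treated controls.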

[15] = NCI Yeast Anticancer Drug Screen. Data for the rad50 strain (AID 155);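 note: 0% = growth of vehicle-only cultures of the same strain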; details: S. cerevisiae rad50 strain growth inhibition, stronger effect = higher value
Summary of the method: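 Yeast carrying a defined DNA repair defect were exposed to test compounds, and growth was compared with vehicle-treated controls to give percent inhibition.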

[16] = at 5.0 µM (retest, dose inferred, filed as 0.5)
[17] = at 50.0 µM (retest, dose inferred, filed as 5.0)

Measured: growth inhibition

CCN(CC)[P+](c1ccccc1O)(N(CC)CC)N(CC)CC
active: [1]; at 100.0 µM 85% | [2]; at 100.0 µM 95% | [3]; [17] 99% | [4]; at 100.0 µM 93% | [5]; [17] 96% | [6]; [17] 98% | [6]; at 100.0 µM 87% | [7]; at 100.0 µM 77% | [8]; at 100.0 µM 73% | [9]; at 100.0 µM 74% | [10]; [17] 74% | [10]; at 50.0 µM 70.2% | [11]; at 100.0 µM 90%
inactive: [2]; at 1.2 µM -46% | [2]; at 3.7 µM -38% | [2]; at 11.0 µM -21% | [2]; at 33.0 µM 32% | [3]; [16] 7% | [3]; at 50.0 µM 64.8% | [4]; at 1.2 µM -56% | [4]; at 3.7 µM -8% | [4]; at 11.0 µM -23% | [4]; at 33.0 µM 5% | [5]; [16] 8% | [5]; at 50.0 µM 57.6% | [6]; at 1.2 µM -41% | [6]; at 3.7 µM -3% | [6]; [16] 23% | [6]; at 11.0 µM 23% | [6]; at 33.0 µM 60% | [6]; at 50.0 µM 54.6% | [7]; at 1.2 µM -25% | [7]; at 3.7 µM -13% | [7]; at 11.0 µM -19% | [7]; at 33.0 µM 7% | [8]; at 1.2 µM -60% | [8]; at 3.7 µM -61% | [8]; at 11.0 µM -22% | [8]; at 33.0 µM 30% | [9]; at 1.2 µM -82% | [9]; at 3.7 µM -50% | [9]; at 11.0 µM -25% | [9]; at 33.0 µM 11% | [10]; [16] 39% | [11]; at 1.2 µM -6% | [11]; at 3.7 µM 37% | [11]; at 11.0 µM 53% | [11]; at 33.0 µM 59%

C=CC(C)(O)CCC1C(=C)C(O)CC2C(C)(C)CCCC12C (centres undefined)
active: [12]; at 100.0 µM 72% | [15]; at 100.0 µM 84% | [2]; at 100.0 µM 80% | [3]; [17] 81% | [3]; at 50.0 µM 80.5% | [6]; [17] 80% | [6]; at 50.0 µM 73% | [9]; at 100.0 µM 72% | [11]; at 100.0 µM 80%
inactive: [12]; at 1.2 µM 27% | [12]; at 3.7 µM 26% | [12]; at 11.0 µM 27% | [12]; at 33.0 µM 54% | [13]; at 1.2 µM -26% | [13]; at 3.7 µM -10% | [13]; at 11.0 µM -17% | [13]; at 33.0 µM -11% | [13]; at 100.0 µM 69% | [14]; at 1.2 µM -4% | [14]; at 3.7 µM -16% | [14]; at 11.0 µM -24% | [14]; at 33.0 µM 14% | [14]; at 100.0 µM 66% | [15]; at 1.2 µM 15% | [15]; at 3.7 µM 19% | [15]; [16] 36% | [15]; at 11.0 µM 19% | [15]; at 33.0 µM 61% | [15]; [17] 43% | [15]; at 50.0 µM 63.6% | [1]; at 1.2 µM -3% | [1]; at 3.7 µM 9% | [1]; [16] 48% | [1]; at 11.0 µM -10% | [1]; at 33.0 µM 4% | [1]; [17] 52% | [1]; at 50.0 µM 44.5% | [1]; at 100.0 µM 50% | [2]; at 1.2 µM -7% | [2]; at 3.7 µM -20% | [2]; at 11.0 µM -18% | [2]; at 33.0 µM 40% | [3]; [16] -23% | [4]; at 1.2 µM -8% | [4]; at 3.7 µM -34% | [4]; at 11.0 µM -8% | [4]; at 33.0 µM -16% | [4]; at 100.0 µM 28% | [5]; [16] 50% | [5]; [17] 66% | [5]; at 50.0 µM 16.7% | [6]; at 1.2 µM -4% | [6]; at 3.7 µM 7% | [6]; [16] 19% | [6]; at 11.0 µM 1% | [6]; at 33.0 µM 31% | [6]; at 100.0 µM 69% | [8]; at 1.2 µM -4% | [8]; at 3.7 µM -12% | [8]; at 11.0 µM -17% | [8]; at 33.0 µM 9% | [8]; at 100.0 µM 42% | [9]; at 1.2 µM 11% | [9]; at 3.7 µM 23% | [9]; at 11.0 µM 20% | [9]; at 33.0 µM 53% | [10]; [16] 23% | [10]; [17] 45% | [10]; at 50.0 µM 63.9% | [11]; at 1.2 µM -14% | [11]; at 3.7 µM -19% | [11]; at 11.0 µM -15% | [11]; at 33.0 µM 49%

CC[n+]1ccc2c(C)c3[nH]c4ccc(O)cc4c3c(C)c2c1
inactive: [12]; at 1.2 µM 5% | [12]; at 3.7 µM 48% | [13]; at 1.2 µM -13% | [13]; at 3.7 µM 7% | [13]; at 11.0 µM 3% | [13]; at 33.0 µM 9% | [13]; at 100.0 µM 14% | [14]; at 1.2 µM -36% | [14]; at 3.7 µM -14% | [14]; at 11.0 µM -16% | [14]; at 33.0 µM -5% | [14]; at 100.0 µM 14% | [15]; at 1.2 µM -24% | [15]; at 3.7 µM 16% | [15]; [16] 58% | [15]; at 11.0 µM 65% | [1]; at 1.2 µM -15% | [1]; at 3.7 µM -1% | [1]; [16] 1% | [1]; at 11.0 µM 0% | [1]; at 33.0 µM 6% | [1]; [17] 16% | [1]; at 50.0 µM 59.5% | [1]; at 100.0 µM 24% | [3]; [16] 4% | [3]; [17] 31% | [3]; at 50.0 µM 9.25% | [4]; at 1.2 µM 5% | [4]; at 3.7 µM 17% | [4]; at 11.0 µM 36% | [4]; at 33.0 µM 26% | [4]; at 100.0 µM 41% | [5]; [16] 5% | [5]; [17] 23% | [5]; at 50.0 µM 9.35% | [6]; at 1.2 µM -19% | [6]; at 3.7 µM -16% | [6]; [16] -8% | [6]; at 11.0 µM -16% | [6]; at 33.0 µM 3% | [6]; [17] 28% | [6]; at 50.0 µM 5.2% | [6]; at 100.0 µM 15% | [7]; at 1.2 µM -5% | [7]; at 3.7 µM -6% | [7]; at 11.0 µM -3% | [7]; at 33.0 µM -1% | [7]; at 100.0 µM 13% | [8]; at 1.2 µM 0% | [8]; at 3.7 µM -16% | [8]; at 11.0 µM -18% | [8]; at 33.0 µM -4% | [8]; at 100.0 µM 10% | [9]; at 1.2 µM 9% | [9]; at 3.7 µM 38% | [9]; at 11.0 µM 43% | [9]; at 33.0 µM 0% | [9]; at 100.0 µM 46% | [10]; [16] 5% | [10]; [17] 30% | [10]; at 50.0 µM 65% | [11]; at 1.2 µM -23% | [11]; at 3.7 µM 2% | [11]; at 11.0 µM 23% | [11]; at 33.0 µM -6% | [11]; at 100.0 µM 6%
active: [12]; at 11.0 µM 70% | [12]; at 33.0 µM 90% | [12]; at 100.0 µM 92% | [15]; at 33.0 µM 86% | [15]; [17] 92% | [15]; at 50.0 µM 81.5% | [15]; at 100.0 µM 90%
